Assay [1] can be described thus: qHTS assay to identify small molecule agonists of the hypoxia (HIF-1) signaling pathway - cell viability counter screen (AID 1224844; calls by dose curve; note: nearly all actives have a fitted effect of over 50% in size). In outline: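 Tox21 10K compounds were added to HRE-bla ME-180 cells (0.5% dialyzed FBS) and incubated 17 hrs at 37C; ATP-based CellTiter-Glo luminescence then reported cell viability in the same wells.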
A short description of assay [2]: qHTS assay to identify small molecule agonists of H2AX (AID 1224845; active = well fitted activation curve with a large enough effect in the signal ratio in the repeat runs, not every such curve was filed as active; the % refers to the signal ratio). The essentials: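 Phospho-H2AX Ser139 measured by HTRF (ex 320 nm; em 665 and 620 nm) after 24 hr antibody incubation. Compounds, 15 concentrations, 0.76% DMSO, were applied to CHO-K1 cells for 3hr at 37C before lysis.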
A general note: In qHTS, concentration-response curves come from the screen itself.

Assay [3] can be described thus: qHTS assay to identify small molecule agonists of the hypoxia (HIF-1) signaling pathway (AID 1224846; active = well fitted activation curve with a large enough effect in the signal ratio in the repeat runs, not every such curve was filed as active; the % refers to the signal ratio). In outline: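 Steps: seed ME-180 HRE-bla cells (2,000/well, 0.5% dialyzed FBS); incubate 5 hrs at 37C; pin-transfer compounds or DMSO; incubate 17 hrs; add LiveBLAzer B/G substrate CCF4-AM; measure reporter activation by FRET.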
The nature of assay [4]: qHTS assay to identify small molecule agonists of H2AX - cell viability counter screen (AID 1224847; calls by dose curve;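 note: wild-type CHO-K1 cells; top concentration of the series differs between compounds; nearly all actives have a fitted effect of over 30% in size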). The essentials:
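Counter-screen for viability: CellTiter-Glo ATP luminescence read after 3 h compound treatment (15-point titration, 0.76% DMSO final) of CHO-K1 cells at 37C, with 30 min room-temperature reagent incubation.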

Assay [5] can be described thus: qHTS assay to identify small molecule antagonists of the estrogen related receptor (ERR) signaling pathway from Tox21 library (AID 1224848). Note: nearly all actives have a fitted effect of over 50% in size. Note: potency is the fitted concentration of half-maximal effect. The essentials: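 Antagonist-mode screen of the Tox21 10K library in an NTP-provided ERR reporter cell line; 18 h compound exposure at 37 C, luminescence measured with ONE-Glo.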
Assay [6] can be described thus: qHTS assay to identify small molecule agonists of the estrogen related receptor (ERR) signaling pathway from Tox21 library (AID 1224849; calls by dose curve; note: nearly all actives have a fitted effect of over 15% in size). As to conditions: ERR reporter cell line, ONE-Glo luciferase, 18 h; at 92.4 µM (top of the series) unless noted. In outline: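 Agonist signal is luciferase luminescence from an ERR reporter cell line treated 18 h at 37 C with DMSO-dissolved compounds, read 30 min after ONE-Glo addition at room temperature.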

Assay [7] in a line: qHTS RealTime-Glo MT Cell Viability Assay in HepG2 cells - 24 hour (AID 1224867). Note: nearly all actives have a fitted effect of over 50% in size. In outline:
(§1)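 Viability was tracked continuously by NanoLuc luminescence from prosubstrate reduced by living HepG2 cells, at successive time points over 40 h of compound exposure. Cells with reagent were preincubated 5 h at 37 °C before compound addition.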

Assay [8] is described as follows: qHTS RealTime-Glo MT Cell Viability Assay in HEK293 cells - 32 hour (AID 1224868). Note: top concentration of the series differs between compounds; nearly all actives have a fitted effect of over 50% in size. The essentials:
(§2)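 Viability tracked continuously by luminescence as live cells reduce a prosubstrate for NanoLuc; HEK293 cells preincubated 5 h, compound-treated at 37 C, and read at 0, 8, 16, 24, 32 and 40 h.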

A short description of assay [9]: A CellTox Green Cytotoxicity Assay to monitor cytotoxicity in HEK293 cells - 0 hour (AID 1224869). Note: nearly all actives have a fitted effect of over 50% in size. The essentials:
(§3)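 Cytotoxicity was tracked continuously in HEK293 cells by a DNA-binding dye excluded from viable cells. Compounds were transferred in DMSO 5 h after seeding; fluorescence was recorded at intervals up to 40 h.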

A short description of assay [10]: qHTS RealTime-Glo MT Cell Viability Assay in HepG2 cells - 40 hour (AID 1224870). Note: nearly all actives have a fitted effect of over 50% in size. Note: potency is the fitted concentration of half-maximal effect. The essentials: (§4)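 Real-time viability: cells seeded at 600 per well together with NanoLuc and cell-permeant prosubstrate, compounds added after 5 h incubation. Luminescence tracked at 0, 8, 16, 24, 32 and 40 h of exposure.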
Assay [11] in a line: A CellTox Green Cytotoxicity Assay to monitor cytotoxicity in HEK293 cells - 40 hour (AID 1224871). Note: nearly all actives have a fitted effect of over 45% in size. Note: potency is the fitted concentration of half-maximal effect. The essentials: as §3
Assay [12] can be described thus: qHTS RealTime-Glo MT Cell Viability Assay in HEK293 cells - 16 hour (AID 1224872). In outline:
as §2

The nature of assay [13]: qHTS RealTime-Glo MT Cell Viability Assay in HepG2 cells - 8 hour (AID 1224873). Note: nearly all actives have a fitted effect of over 55% in size. The essentials:
as §4

Assay [14] in a line: qHTS RealTime-Glo MT Cell Viability Assay in HEK293 cells - 40 hour (AID 1224874). Note: nearly all actives have a fitted effect of over 50% in size. As to conditions: RealTime-Glo luminescence; max response: active compounds read low. The essentials: (§5)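 Nonlytic bioluminescent viability monitoring. HEK293 at 600 cells/well with reagent; 5 h settle; compound transfer by pintool; plates held at 37 C and read at set time points.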
The nature of assay [15]: qHTS RealTime-Glo MT Cell Viability Assay in HepG2 cells - 32 hour (AID 1224877). Note: nearly all actives have a fitted effect of over 55% in size. In outline: as §1
Assay [16] in a line: A CellTox Green Cytotoxicity Assay to monitor cytotoxicity in HEK293 cells - 24 hour (AID 1224875). Note: nearly all actives have a fitted effect of over 45% in size. The essentials:
as §3

Assay [17] in a line: A CellTox Green Cytotoxicity Assay to monitor cytotoxicity in HepG2 cells - 16 hour (AID 1224876). Note: nearly all actives have a fitted effect of over 45% in size. The essentials: (§6)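 Real-time, homogeneous cytotoxicity readout: dead-cell DNA staining by CellTox Green in HepG2 monolayers, fluorescence measured at timed intervals up to 40 h of continuous compound exposure.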
Assay [18] is described as follows: A CellTox Green Cytotoxicity Assay to monitor cytotoxicity in HepG2 cells - 24 hour (AID 1224878). Note: nearly all actives have a fitted effect of over 45% in size. Note: potency is the fitted concentration of half-maximal effect. The essentials:
as §6

Assay [19] can be described thus: A CellTox Green Cytotoxicity Assay to monitor cytotoxicity in HepG2 cells - 40 hour (AID 1224879). Note: nearly all actives have a fitted effect of over 40% in size. Note: potency is the fitted concentration of half-maximal effect. The essentials: as §6
Assay [20] is described as follows: qHTS RealTime-Glo MT Cell Viability Assay in HEK293 cells - 0 hour (AID 1224880). In outline:
as §5

Values without a mark were called inactive. Results filed as inconclusive are left out. Calls of active or inactive are those of the source. Unless noted, calls come from the whole dose curve; as a rule, active = well fitted curve in the direction sought with a large enough effect in the repeat runs; inconclusive = weak or mixed curves; inactive = no such curve, though single readings can be large; an effect the other way counts as inactive or inconclusive.
% is set by controls: 0 for no effect and ±100 for the full control effect.

Turning to `O=C(NCC1CN(c2ccc(N3CCOCC3=O)cc2)C(=O)O1)c1ccc(Cl)s1` (configuration not stated), the Potency result in [1], in [2], in [3], in assay [4], in assay [7] and in assay [8] was “inactive” throughout. Further, the Potency result in [9], in assay [10], in assay [11], in assay [12], in [13] and in [15] was “inactive” each time. In addition, in assay [5], the Potency is 23.7 µM (active). Also, the activity change, positive = activation in assay [6] is -38.4% [at 42.5 µM]. Further, the max response in [14] is -20.3%.
For the compound `CCC(Cl)CCC(Cl)C(Cl)CC(Cl)C(Cl)C(Cl)CCl` (configuration not stated), the Potency result in assay [1], in assay [2], in [3], in [4], in assay [5] and in assay [7] was “inactive” in each case. For the same compound, the Potency result in assay [8], in [10], in [11], in [12], in [13] and in assay [16] was “inactive” each time. Further, the Potency entry in [17], in assay [15], in [18], in assay [19] and in [20] was “inactive” each time. In addition, the activity change, positive = activation in assay [6] was 0.0481%. Further, the max response in [14] was 0.988%.
`CN1CCC(N(Cc2cccs2)c2ccccc2)CC1`: the Potency entry in assay [1], in [2], in [3], in [4], in assay [5] and in [7] was “inactive” throughout. For the same compound, the Potency result in assay [8], in assay [10], in assay [12], in assay [13], in [15] and in assay [20] was “inactive” in each case. Also, the activity change, positive = activation in [6] is 0.685% [at 42.5 µM]. In addition, the Potency in assay [11] is 19 µM (active); in assay [18], 10.7 µM (active); in assay [19], 21.3 µM (active). Moreover, in assay [14], the max response was -14.7%.
For the compound `O=C(O)c1nc(Cl)c(Cl)c(Cl)c1Cl`, the Potency entry in assay [1], in assay [2], in [3], in assay [4], in assay [5] and in assay [7] was “inactive” each time. Further, the Potency entry in assay [9], in assay [10], in assay [11], in [12], in [13] and in assay [16] was “inactive” in each case. Moreover, the Potency result in assay [15], in [18] and in assay [19] was “inactive” in each case. Also, the activity change, positive = activation in assay [6] was 0.56%.
Take `C[N+]1(CC2COC(c3ccccc3)(C3CCCCC3)O2)CCCCC1` (configuration not stated): the Potency result in [1], in assay [2], in assay [3], in assay [4], in [5] and in assay [9] was “inactive” in each case. For the same compound, the Potency result in assay [12], in assay [13], in [16], in [18], in assay [19] and in [20] was “inactive” throughout. In addition, in assay [6], the activity change, positive = activation is -8.13% [at 42.5 µM]. Moreover, in [10], the Potency was 23.9 µM (active).
In the case of `CCC(C)(C)CC`, the Potency result in assay [1], in assay [2], in assay [3], in assay [4], in assay [5] and in assay [7] was “inactive” in each case. For the same compound, the Potency result in assay [8], in assay [10], in assay [12], in [13], in [17] and in assay [15] was “inactive” throughout. Also, the Potency entry in [18], in [19] and in [20] was “inactive” each time. In addition, the activity change, positive = activation in assay [6] was -6.86%. Moreover, the max response in assay [14] is -9.85%.
Regarding `O=C(O)c1ccc(S(=O)(=O)O)cc1C(=O)O`, the Potency result in [1], in assay [2], in assay [3], in [4], in assay [5] and in [7] was “inactive” throughout. Also, the Potency result in assay [10], in assay [11], in assay [16], in assay [17], in assay [15] and in [18] was “inactive” in each case. Moreover, in [19], the Potency result was “inactive”. Besides, the activity change, positive = activation in [6] was -2.89%.
